The values that follow come from PubChem BioAssay (NCI).

SMILES strings stand for the structures. Compounds without any hit were thinned out: in the full panel of roughly 83,000, 20% have a hit.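 The endpoint reported here, percent growth, reads 100 for growth as untreated, 0 for no net growth and -100 for all cells dead.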 Activity calls are given as the source filed them. The calls were made as follows: active = growth percent below 10; inactive = the rest.

The test system of this assay is NCI/ADR-RES ovarian. As to the kind of experiment: NCI-60 one-dose screen, 48 h (100 = growth as untreated, 0 = no growth, -100 = all killed). The settings on record: 10 µM unless noted.
`COc1cccc(-c2[nH]c(=S)ncc2C(=O)c2ccccc2)c1`: the growth is 91.8% (inactive).

On to `O=C(N=c1n(-c2ccccc2)nc2n1CCN2C1=NCCN1C(=O)c1ccc(Cl)cc1)c1ccc(Cl)cc1`, for which the growth was 73.3% (inactive).

Consider `COc1cc2c(=O)[nH]c3cc([N+](=O)[O-])ccc3c2cc1[N+](=O)[O-]`, for which the growth is 48.7% (inactive).

Consider `NC(=O)CC1C=CCC1` (stereo not drawn), for which the growth was 109% (inactive).

Take `O=C(Nc1cccc2ccccc12)c1cc2ccccc2cc1O`: the growth is 4.52% (active).

In the case of `Cc1ccc(N)c(O)c1`, the growth was 92.8% (inactive).

Take `CCOC(=O)CCC[P+](c1ccccc1)(c1ccccc1)c1ccccc1`: the growth was 105% (inactive).

Turning to `CCN(CC)c1cc(N)c(Cc2c(N)cc(N(CC)CC)cc2Cl)c(Cl)c1`, the growth was 81.5% (inactive).

For `CSc1nc(N)c(N=Nc2ccc(S(=O)(=O)Nc3nnc(C)s3)cc2)c(=O)[nH]1`, the growth is 113% (inactive).

As to `CC1(C)C(=O)/C(=C\c2cccnc2)C[C@]2(C)[C@H]3CC[C@@H]4[C@H]5[C@H](C(=O)/C=C/c6cccnc6)CC[C@]5(C(=O)O)CC[C@@]4(C)[C@]3(C)CC[C@@H]12`, the growth is -1.33% [100 µM] (active).

Regarding `N#CCCc1c[nH]c2ccccc12`, the growth is 99.3% (inactive).

Take `C[C@@H]1C[C@H]2C(=O)O[C@@H](C)[C@H](NC(=O)[C@H](Cc3cc(F)cc(F)c3)NC(=O)Nc3ccc(C4CC4)cc3F)C(=O)N3CCC[C@H]3C(=O)N3CCCC[C@H]3C(=O)N[C@@H](C)C(=O)N2C1`: the growth is 14.9% (inactive).

For `CCN(CC)CCCC(C)Nc1c2ccc(C)cc2nc2ccc(OC)cc12` (stereo not drawn), the growth was 64% (inactive).
